# hDAT+cocaine: changed human dopamine transporter uptake under cocaine IC80 | Q01959 | LLC-PK1 hDAT cells, [14C]-dopamine uptake with cocaine IC80; actives deviate in either direction | B-score at 10 µM | 1.3% of 110,000 active | AID 449768;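 active means Z score or B-score, a plate-position-corrected score, falls beyond the plate's 99.7% confidence bounds, in either direction; inactive means both scores lie inside the 99.7% bounds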;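 further: scored against the spread of the other compound wells on the same plate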
# CYP2C9 act: CYP2C9 (human) activation; P11712; recombinant CYP2C9, luciferin-H conversion, luminescence; active compounds read high; factor 1 = untreated enzyme, 0 = blocked; activation factor at 5 µM; 1.4% of 96,000 active; AID 1024;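 active means activation factor of 2 or more for CYP2C9 at a 5 µM dose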;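 further: 0 = sulfaphenazole-blocked wells and 1 = vehicle-only wells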
# Target sequence (P11712 whole entry, looked up): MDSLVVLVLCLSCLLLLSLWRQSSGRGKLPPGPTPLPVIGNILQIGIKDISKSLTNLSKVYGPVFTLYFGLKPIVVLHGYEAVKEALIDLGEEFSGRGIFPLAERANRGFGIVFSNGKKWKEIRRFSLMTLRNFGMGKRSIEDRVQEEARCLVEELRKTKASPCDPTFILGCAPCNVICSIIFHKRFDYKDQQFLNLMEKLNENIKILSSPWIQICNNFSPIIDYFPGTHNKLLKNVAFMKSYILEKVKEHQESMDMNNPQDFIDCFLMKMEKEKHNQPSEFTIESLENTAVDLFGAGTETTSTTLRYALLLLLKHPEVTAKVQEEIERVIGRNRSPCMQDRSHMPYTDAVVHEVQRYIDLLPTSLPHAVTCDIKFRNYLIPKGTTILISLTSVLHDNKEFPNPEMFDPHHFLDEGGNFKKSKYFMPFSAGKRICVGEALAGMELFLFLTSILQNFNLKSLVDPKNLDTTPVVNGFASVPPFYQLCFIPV
# CYP2C9 inhib: inhibitors of human CYP2C9. P11712. CYP2C9 Supersomes, luciferin-H conversion, luminescence. inhibition, % at 5 µM. 20% of 96,000 active. AID 777;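 active means blocking of liver enzyme CYP2C9 beyond about 50% at 5 µM, limit read from the data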
# CYP2C19 inhib: inhibitors of human CYP2C19 | P33261 | CYP2C19 Supersomes, luciferin-H EGE luminescence, 30 min | inhibition, % at 5 µM | 21% of 96,000 active | AID 778;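 active means CYP2C19 inhibition above a set limit at 5 µM in the primary screen, cut at about 50% in these data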;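 further: plate controls were negative control wells for no effect and 2.5 mM tranylcypromine positive control for full effect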
# CYP2C19 activ: activators of human cytochrome P450 2C19; 96,000 tested, under 10 active; P33261; AID 1025; recombinant CYP2C19, luciferin-H EGE luminescence; active compounds read high; 0 = fully inhibited enzyme, 1 = untreated enzyme; activation factor at 5 µM;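 active means activation factor of at least 2 at 5 µM in the primary screen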;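 further: 0 = wells with 2.5 mM tranylcypromine and 1 = vehicle-only wells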
# D1 mod: allosterically modulates the human D1 dopamine receptor | HEK293 D1, CRE-luciferase, dopamine EC30 potentiation; actives deviate in either direction | B-score at 10 µM | 5.9% of 58,000 active;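 active means luminescence count or its row- and column-corrected plate score outside the 99.7% band of the plate's sample wells, on either side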
# * = called active by the depositor; x = not tested or not shown. A selection: hits, their analogues and other compounds. The true share with any hit is near 28%.
SMILES,hDAT+cocaine,CYP2C9 act,CYP2C9 inhib,CYP2C19 inhib,CYP2C19 activ,D1 mod
COc1ccc(OC)c(N(CC(=O)Nc2ccc3c(c2)OCO3)S(=O)(=O)c2ccccc2)c1,-0.105,0,100.0*,98.3*,0,-2.02
COc1ccc2c(c1)CC/C(=C\Nc1ccc3c(c1)OCO3)C2=O,-0.226,1.2,-24.4,3.5,1,x
CCN1CCCC1CNC(=O)Cn1cccc1C(=O)c1ccccc1C (configuration not stated),-0.786,0.9,14.9,20.9,0.8,-0.514
Cc1ccccc1OCc1nnc2c3cnn(C)c3ncn12,0.933,1,1.4,41.3,0.6,0.39
O=C(Cn1cc(/C=N/O)c2ccccc21)N1CCOCC1,-1.47,1.1,-9.9,-12.0,1.1,-0.0687
CCN(CC)CCCNC(=O)c1cc(-c2ccc(O)cc2)on1,-0.0158,2.3*,-128.6,0.0,1,-0.0528
COc1ccc(C2/C(=C(\O)c3ccc4c(c3)OCCO4)C(=O)C(=O)N2Cc2ccco2)c(OC)c1 (configuration not stated),1.41,x,x,x,x,x
C=CCNC(=O)c1c2c(nc3ccccc13)-c1ccccc1CC2,-1.32,0.4,62.5*,22.8,0.8,x
COc1cccc(N2CCN(Cc3ccsc3)CC2)c1,x,0.5,50.4*,90.7*,0.1,x
CCOc1ccc(S(=O)(=O)Nc2ccc(Cl)cn2)c(C)c1C,0.686,0.6,36.3,38.7,0.6,-2.56*
CC(C)n1nc(C(=O)OCC(=O)c2c[nH]c3ccccc23)c2ccccc2c1=O,0.282,0.8,22.1,18.4,0.8,x
CC1=C(C(=O)N2CCCCC2)C(c2cccs2)NC(=O)N1 (configuration not stated),-0.361,1.4,-36.0,-15.7,1.2,-1.12
Cc1cc(OCc2nn[nH]n2)c2c(-c3ccccc3)cc(=O)oc2c1,0.803,0.3,70.6*,39.6,0.6,-0.0102
CC/C(=N\NC(=O)CSCc1ccccc1Br)c1ccc2c(c1)OCCO2,x,1,-0.6,-11.4,1.1,x
COCc1cc(C)c2c(N)c(C#N)sc2n1,-0.372,1.4,-35.9,29.1,0.7,-0.395
CC1=C(SCCC#N)S/C(=C2\SC(C)=C(SCCC#N)S2)S1,0.819,1,-1.9,-4.2,1,1.55
COc1nc(-c2ccccc2)cc(-c2ccccc2)n1,1.36,0.7,26.3,28.0,0.7,3.16
CCCc1cc(-c2[nH]ncc2-c2ccc3c(c2)OCCCO3)c(O)cc1O,0.578,0,100.0*,100.0*,0,-0.263
CC1CCc2nn(CC(=O)NC3CCCC3)cc2C1 (configuration not stated),0.246,0.7,28.6,59.0*,0.4,-1.1
CN(C)c1c([N+](=O)[O-])ncn1C,-0.114,0.9,9.1,14.5,0.9,x
Cc1ccc(C(=O)c2nocc2C(=O)c2cccs2)cc1,0.0736,0.3,69.3*,61.6*,0.4,0.148
CC(C)Oc1ccc(N2CC(C(=O)Nc3ccc4c(c3)OCO4)CC2=O)cc1 (configuration not stated),-1.04,0.8,21.0,-2.2,1,-0.0098
COc1ccccc1N/C(=N/S(=O)(=O)c1ccc(Cl)cc1)c1ccccc1,-1.16,0.5,45.8,73.3*,0.3,x
CCN(C(=O)c1cn(CC)c(=O)c2cc(OC)c(OC)cc12)c1ccccc1C,0.629,0.9,11.9,10.1,0.9,1.75
c1ccc(-n2nnnc2NCCc2c[nH]c3ccccc23)cc1,-0.381,0.2,81.4*,97.5*,0,-0.323
SMILES,hDAT+cocaine,CYP2C9 act,CYP2C9 inhib,CYP2C19 inhib,CYP2C19 activ,D1 mod
CN(C(=S)Nc1ccc(F)cc1)C1(c2ccccc2Cl)CCCCC1=O (configuration not stated),-0.949,0.8,24.2,82.8*,0.2,x
O=C(NCCc1ccccc1)c1ccc(Cl)nc1,-1.3,x,x,x,x,x
CCOc1ccc2nc(NC(=O)COC)sc2c1,-1.37,1,-2.6,11.7,0.9,-1.28
CCN(CC)CCNC1=CC(=O)OC12CCCCC2,0.298,x,x,x,x,x
O=C(CCCc1ccccc1)Nc1cccnc1,x,0.5,50.3*,74.9*,0.3,x
Cc1cc(C(=O)CSc2nc3ccccc3n2CCC#N)c(C)n1Cc1cccs1,-0.0648,0.7,30.1,60.8*,0.4,-0.0493
CCOC(=O)c1cccc(NC(=O)Cn2cc3c(n2)CCC(C)C3)c1 (configuration not stated),0.96,0.2,75.4*,29.2,0.7,0.666
O=C(Nc1ccc(F)c(F)c1)c1cc(S(=O)(=O)N2CCN(c3ccccn3)CC2)ccc1F,-0.0113,0.7,33.1,10.6,0.9,x
COC(=O)c1scc(C)c1N/N=C(\C)c1cc(F)c(Cl)cc1F,-0.596,1.1,-10.0,-16.9,1.2,x
O=C1C(Cl)=C(NCCc2ccccc2)C(=O)N1CCc1ccccc1,-0.717,0.9,13.0,-2.9,1,x
CC(=O)NC1C(=O)Nc2c(C)cc(C)cc21 (configuration not stated),-0.857,1,4.1,0.4,1,x
O=[N+]([O-])c1nn(-c2ccccc2)n(O)c1=NCc1ccc2c(c1)OCO2,0.182,0.5,52.9*,77.2*,0.2,x
CCOC(=O)C1CCCN(C(=O)c2cc3ncc(Br)cn3n2)C1 (configuration not stated),-0.293,1,-3.0,1.9,1,-0.419
Cc1ccc(NC(=O)C2(c3ccccc3)CC2(Cl)Cl)cc1C (configuration not stated),x,0.7,30.2,74.1*,0.3,x
O=C1c2ccccc2C(=O)N1CCSc1ccccc1,-0.00486,0.8,22.2,52.3*,0.5,x
O=S(=O)(NCc1ccccc1)c1cccs1,-1.46,0.9,6.8,50.8*,0.5,x
O=C(O)/C=C\C(=O)Nc1ccccc1C(=O)N1CCN(c2ccc(Cl)cc2)CC1,0.67,0.4,58.0*,34.5,0.7,x
CC1CCc2cc(F)ccc2N1C(=O)c1cnc2sccn2c1=O (configuration not stated),-0.257,1,-3.3,-2.3,1,x
CC(C)Oc1ccccc1C1CC(=O)Nc2c1c(=O)n(C)c(=O)n2C (configuration not stated),x,1.1,-7.6,-10.6,1.1,x
CCCNc1nc(N2CCOCC2)nc(N2CCOCC2)n1,0.118,0.9,13.7,1.8,1,0.98
COc1ccc(Cl)cc1NC(=O)c1ccoc1C,-0.688,2.6*,-164.6,14.6,0.9,x
Cc1cccc(N2CCN(C(=O)C3CCCN(S(=O)(=O)c4c(C)noc4C)C3)CC2)c1C (configuration not stated),0.232,x,x,x,x,-1.02
Cn1nnnc1SCCNCc1ccccc1F,-0.745,0.6,41.1,79.0*,0.2,x
